Calls of active or inactive are those of the source. Rule for the calls: active = hit-call score of the fitted dose curve at least 0.9, where 1 is the maximum; inactive = score below 0.9.
Key:
[1] = ATG_GRE_CIS: Attagene CIS-FACTORIAL HepG2 Assay for human Glucocorticoid Response Elements (GRE) (AID 2282947); conditions: HepG2 GRE cis-reporter, Attagene multiplex mRNA; actives raise or lower the signal
In short: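 Transiently transfected HepG2 cells carrying GRE cis-reporter units (endogenous TF activity) dosed 24 h; reporter mRNA quantified by RT-PCR, 6-FAM labelling, HpaI digestion and capillary electrophoresis. Bidirectional fit versus DMSO baseline.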

[2] = ATG_ISRE_CIS: Attagene CIS-FACTORIAL HepG2 Assay for human Interferon Regulatory Factor 1 (IRF1) binding to an Interferon-Stimulated Response Element (ISRE) (AID 2282948); conditions: HepG2 ISRE cis-reporter (Attagene), mRNA transcription readout; actives raise or lower the signal
In short: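 Quantitation relies on labelled RT-PCR fragments separated by capillary electrophoresis. Human HepG2 cells bearing cis-promoter reporter constructs were treated 24 h; DMSO served as baseline for bidirectional fitting.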

[3] = ATG_M_06_CIS: Attagene CIS-FACTORIAL HepG2 Assay for M06 Transcription Factor (Internal Marker) (AID 2282950); conditions: HepG2 Attagene CIS-FACTORIAL M06 internal marker reporter; actives raise or lower the signal
In short: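 Internal background marker within multiplexed cis-reporter HepG2 system. Cells transiently transfected, dosed 24 h; reporter mRNA measured by RT-PCR, HpaI digestion and capillary electrophoresis. Bidirectional fit relative to DMSO.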

[4] = target: Hypoxia-inducible factor 1-alpha (Homo sapiens) (UniProt Q16665); test: ATG_HIF1a_CIS: Attagene CIS-FACTORIAL HepG2 Assay for human Hypoxia Inducible Factor 1 (HIF1A) (AID 2282951); conditions: HepG2 Attagene cis-factorial HIF1a reporter transcription; actives raise or lower the signal
In short: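 HepG2, transient cis-reporter library, 24 h dosing. RNA → RT (oligo dT) → PCR → 6-FAM primer extension → HpaI → CE. Bidirectional curve fit vs DMSO.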

[5] = target: Hepatocyte nuclear factor 6 (Homo sapiens) (UniProt Q9UBC0); test: ATG_HNF6_CIS: Attagene CIS-FACTORIAL HepG2 Assay for human Hepatocyte Nuclear Factor 6 (HNF6) (AID 2282952); conditions: HepG2 Attagene cis-factorial HNF6 reporter transcription; actives raise or lower the signal
In short: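 Cells are HepG2 carrying transiently transfected cis-promoter reporter units. Treatment lasts 24 h, after which reporter transcripts are reverse-transcribed, amplified, FAM-labelled and sized by capillary electrophoresis. DMSO serves as baseline.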

[6] = target: Heat shock factor protein 1 (Homo sapiens) (UniProt Q00613); test: ATG_HSE_CIS: Attagene CIS-FACTORIAL HepG2 Assay for human Heat Shock Transcription Factor 1 (HSE) (AID 2282953); conditions: HepG2 HSE cis-reporter, Attagene RNA transcription; actives raise or lower the signal
In short: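 HepG2 cells transfected with cis-promoter reporter units sensing endogenous transcription factor activity; reporter mRNA quantified 24 h post-dose by RT-PCR and capillary electrophoresis of 6-FAM-labelled products. Bidirectional fitting against DMSO.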

[7] = ATG_MRE_CIS: Attagene CIS-FACTORIAL HepG2 Assay for human Metal Responsive Element (MRE) (AID 2282954); conditions: HepG2 MRE cis-reporter transcription, Attagene multiplex; actives raise or lower the signal
In short: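 HepG2 cells transiently transfected with cis-element-driven reporter units; mRNA measured 24 h after dosing. Reporter transcripts quantified by RT-PCR, FAM labelling, HpaI digestion and capillary electrophoresis; bidirectional fit versus DMSO.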

[8] = ATG_PBREM_CIS: Attagene CIS-FACTORIAL HepG2 Assay for human Phenobarbital-responsive Enhancer Module (PBREM) (AID 2282955); conditions: HepG2 PBREM cis-reporter, Attagene multiplexed transcription; actives raise or lower the signal
In short: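 HepG2, transient MRTU transfection, 24 h dosing; RNA → oligo(dT) RT → PCR → 6-FAM extension → HpaI → CE. Bidirectional fit vs DMSO.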

[9] = ATG_M_32_CIS: Attagene CIS-FACTORIAL HepG2 Assay for M32 Transcription Factor (Internal Marker) (AID 2282949); conditions: HepG2 Attagene cis-factorial M32 reporter, mRNA; actives raise or lower the signal;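 note: background control marker of the multiplexed CIS panel rather than a real target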
In short: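 Fluorescent capillary electrophoresis peaks of HpaI-digested, FAM-labelled RT-PCR reporter products give the signal. Source: transiently transfected human liver HepG2 cells, 24 h after chemical dosing; bidirectional fitting against DMSO.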

Measured: AC50

Chain of Hypoxia-inducible factor 1-alpha (Homo sapiens) (Q16665 whole entry, looked up): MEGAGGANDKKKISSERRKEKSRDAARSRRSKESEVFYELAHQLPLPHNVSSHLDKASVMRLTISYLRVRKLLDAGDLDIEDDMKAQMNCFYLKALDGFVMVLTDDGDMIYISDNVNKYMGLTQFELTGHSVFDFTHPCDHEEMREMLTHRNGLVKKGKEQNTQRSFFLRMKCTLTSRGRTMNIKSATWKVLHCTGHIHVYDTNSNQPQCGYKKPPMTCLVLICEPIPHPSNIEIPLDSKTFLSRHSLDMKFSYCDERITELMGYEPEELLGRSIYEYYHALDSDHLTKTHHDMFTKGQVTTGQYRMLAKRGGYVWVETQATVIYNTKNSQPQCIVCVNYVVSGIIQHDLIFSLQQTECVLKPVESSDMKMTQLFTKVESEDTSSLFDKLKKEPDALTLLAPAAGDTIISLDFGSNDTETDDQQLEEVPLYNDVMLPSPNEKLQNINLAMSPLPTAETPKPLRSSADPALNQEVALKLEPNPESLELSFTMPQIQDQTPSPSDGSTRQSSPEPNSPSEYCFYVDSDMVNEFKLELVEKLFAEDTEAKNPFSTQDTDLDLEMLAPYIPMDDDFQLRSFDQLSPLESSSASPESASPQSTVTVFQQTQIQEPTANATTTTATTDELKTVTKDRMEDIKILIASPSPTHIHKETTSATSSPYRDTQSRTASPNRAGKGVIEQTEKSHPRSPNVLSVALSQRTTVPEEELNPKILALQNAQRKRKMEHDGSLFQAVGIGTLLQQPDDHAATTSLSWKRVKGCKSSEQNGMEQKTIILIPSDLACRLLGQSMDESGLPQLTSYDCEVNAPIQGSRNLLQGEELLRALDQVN
Chain of Hepatocyte nuclear factor 6 (Homo sapiens) (Q9UBC0 whole entry, looked up): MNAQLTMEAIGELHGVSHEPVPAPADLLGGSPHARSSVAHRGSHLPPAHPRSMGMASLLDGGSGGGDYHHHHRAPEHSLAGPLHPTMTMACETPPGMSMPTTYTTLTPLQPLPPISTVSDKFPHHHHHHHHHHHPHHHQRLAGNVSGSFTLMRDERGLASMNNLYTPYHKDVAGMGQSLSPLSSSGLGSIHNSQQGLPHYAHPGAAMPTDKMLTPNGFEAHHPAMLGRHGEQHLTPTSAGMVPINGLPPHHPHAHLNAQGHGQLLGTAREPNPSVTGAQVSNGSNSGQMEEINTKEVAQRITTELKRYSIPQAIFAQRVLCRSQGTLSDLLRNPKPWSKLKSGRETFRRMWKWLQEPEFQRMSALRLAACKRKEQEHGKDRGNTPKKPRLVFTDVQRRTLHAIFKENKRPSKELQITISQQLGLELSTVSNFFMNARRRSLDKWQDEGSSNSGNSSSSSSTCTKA
Chain of Heat shock factor protein 1 (Homo sapiens) (Q00613 whole entry, looked up): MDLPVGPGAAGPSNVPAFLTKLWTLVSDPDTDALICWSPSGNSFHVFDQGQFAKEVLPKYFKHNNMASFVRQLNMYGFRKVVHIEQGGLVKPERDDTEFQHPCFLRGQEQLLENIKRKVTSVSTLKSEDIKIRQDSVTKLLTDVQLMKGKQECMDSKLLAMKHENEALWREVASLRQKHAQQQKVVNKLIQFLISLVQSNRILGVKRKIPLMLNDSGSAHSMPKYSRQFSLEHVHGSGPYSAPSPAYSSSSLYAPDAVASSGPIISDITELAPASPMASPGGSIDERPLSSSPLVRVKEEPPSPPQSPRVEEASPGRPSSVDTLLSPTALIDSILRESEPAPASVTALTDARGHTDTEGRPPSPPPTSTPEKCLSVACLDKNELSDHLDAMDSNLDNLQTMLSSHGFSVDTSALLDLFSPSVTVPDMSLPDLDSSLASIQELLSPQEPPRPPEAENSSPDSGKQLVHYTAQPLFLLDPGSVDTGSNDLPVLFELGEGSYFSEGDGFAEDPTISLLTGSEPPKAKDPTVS

CC(=O)OC[C@H]1O[C@@](COC(C)=O)(O[C@H]2O[C@H](COC(C)=O)[C@@H](OC(C)=O)[C@H](OC(C)=O)[C@H]2OC(C)=O)[C@@H](OC(C)=O)[C@@H]1OC(C)=O
inactive: [1] | [2] | [3] | [4] | [5] | [6] | [7]

O=P(OC(CCl)CCl)(OC(CCl)CCl)OC(CCl)CCl
inactive: [3]
active: [1] 153 µM | [2] 23.2 µM | [4] 36.3 µM | [5] 153 µM | [6] 151 µM | [7] 107 µM

O=C1CCC(N2C(=O)c3ccccc3C2=O)C(=O)N1 (centres undefined)
inactive: [1] | [2] | [3] | [5] | [6] | [7] | [8]

CC(C)CCCCCCOC(=O)c1ccc(C(=O)OCCCCCCC(C)C)c(C(=O)OCCCCCCC(C)C)c1
inactive: [2] | [9] | [3] | [4] | [5] | [6] | [7] | [8]

O=C(O)CCN(C1(C(=O)NO)CCCC1)S(=O)(=O)c1ccc(Oc2ccc(F)cc2)cc1
inactive: [2] | [9] | [3] | [4] | [5] | [6] | [7] | [8]

O=C(NS(=O)(=O)/C=C/c1ccccc1)c1ccc(F)cc1Cl
inactive: [2] | [9] | [3] | [4] | [5] | [6] | [7] | [8]

CC1=CC(=O)CC(C)(C)C1
inactive: [1] | [2] | [3] | [4] | [5] | [7]

Cn1cnc([N+](=O)[O-])c1Sc1ncnc2nc[nH]c12
active: [2] 63.3 µM
inactive: [1] | [3] | [5] | [7] | [8]

Clc1nc(Cl)c(Cl)c(Cl)c1Cl
inactive: [1] | [2] | [9] | [3] | [4] | [5] | [6] | [7] | [8]

O=C1OC(=O)C2C3C=CC(C3)C12 (centres undefined)
inactive: [2] | [3] | [4] | [5] | [6] | [7]

COC(=O)c1ccccc1O
inactive: [2] | [3] | [4] | [5] | [7]

O=C(O)c1cc(N=Nc2ccc(S(=O)(=O)Nc3ccccn3)cc2)ccc1O
inactive: [1] | [2] | [9] | [3] | [5] | [6] | [7]

CC(C)CCO
inactive: [2] | [3] | [4] | [5] | [6] | [7]

NC(=O)NO
inactive: [1] | [2] | [3] | [5] | [6] | [7] | [8]

CCCCCCCCO
inactive: [1] | [2] | [3] | [4] | [5] | [6] | [7] | [8]

CCOC(=O)COc1ccc2c(c1)CC(NCC(O)c1cccc(Cl)c1)CC2 (centres undefined)
active: [4] 33 µM | [6] 45.5 µM | [8] 49.3 µM
inactive: [2] | [3] | [5] | [7]

Nc1nc2ncc(CNc3ccc(C(=O)N[C@@H](CCC(=O)O)C(=O)O)cc3)nc2c(=O)[nH]1
inactive: [1] | [2] | [3] | [5] | [6] | [7] | [8]

On1ccccc1=S
inactive: [1] | [2] | [3] | [4] | [5] | [7] | [8]
active: [6] 26 µM

COc1ccc(-n2nc(C(F)F)cc2-c2ccc(S(C)=O)cc2)cc1 (centres undefined)
inactive: [1] | [2] | [3] | [4] | [5] | [7]

CC[C@H]1OC(=O)[C@H](C)[C@@H](O[C@H]2C[C@@](C)(OC)[C@@H](O)[C@H](C)O2)[C@H](C)[C@@H](O[C@@H]2O[C@H](C)C[C@H](N(C)C)[C@H]2O)[C@](C)(O)C[C@@H](C)C(=O)[C@H](C)[C@@H](O)[C@]1(C)O
inactive: [2] | [9] | [3] | [5] | [6] | [7] | [8]

O=C(O)CC(O)C(=O)O (centres undefined)
inactive: [2] | [3] | [4] | [5] | [6] | [7] | [8]

C[C@](N)(Cc1ccc(O)c(O)c1)C(=O)O
inactive: [2] | [3] | [4] | [5] | [6] | [7] | [8]

CC(C)CC(C)(O)C#CC(C)(O)CC(C)C (centres undefined)
inactive: [1] | [2] | [3] | [4] | [5] | [6] | [7] | [8]

CN(C)c1ccc(N=NS(=O)(=O)O)cc1
active: [4] 40.9 µM
inactive: [1] | [2] | [3] | [5] | [7] | [8]

Cc1ccc(S(=O)(=O)O)cc1C
inactive: [1] | [2] | [9] | [3] | [4] | [5] | [6] | [7] | [8]

CC(C)=CCCC(C)CCO (centres undefined)
inactive: [2] | [3] | [5] | [6] | [7]
active: [4] 178 µM

Reference: PubChem BioAssay (EPA / NIEHS)
